# From publication PMC8384837, “Expanding the binding specificity for RNA recognition by a PUF domain”
# Columns and labels:
# Experiment in all cases: yeast three-hybrid, YBZ-1, SC-Leu-His + 0.5 mM 3-AT, 4 days
# Settings in all cases: tags: N-Gal4 AD-HA kept; label: inside an RPR1-promoter hybrid RNA with tandem MS2 sites; ssRNA
# PUM1 PUF domain R1-RQS = PUM1 PUF domain R1-RQS (Homo sapiens, UniProt Q14671 828-1176, S863R;R864Q;Q867S)
# Procedure, shortened: (§1)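 A centromeric plasmid in strain YBZ-1 co-expressed Pumilio-1 PUF domain libraries, randomized at the three base-contacting residues of each repeat, with matching RNA elements; the strain carries a LexA–MS2 coat fusion and a HIS3 reporter. After four days on SC-Leu (input) or SC-Leu-His + 0.5 mM 3-AT (selection), the repeat regions were PCR-amplified and Illumina-sequenced. The interaction score is the log change in variant frequency from input to selection, using log2 and a pseudocount of 1 where absent.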
# PUM1 PUF domain R1-GKK = PUM1 PUF domain R1-GKK (Homo sapiens, UniProt Q14671 828-1176, S863G;R864K;Q867K)
# Procedure, shortened: as §1
# PUM1 PUF domain R1-RTS = PUM1 PUF domain R1-RTS (Homo sapiens, UniProt Q14671 828-1176, S863R;R864T;Q867S)
# Procedure, shortened: as §1
# PUM1 PUF domain R1-KVI = PUM1 PUF domain R1-KVI (Homo sapiens, UniProt Q14671 828-1176, S863K;R864V;Q867I)
# Procedure, shortened: as §1
# PUM1 PUF domain R3-CRL = PUM1 PUF domain R3-CRL (Homo sapiens, UniProt Q14671 828-1176, Q939L)
# Procedure, shortened: as §1
# PUM1 PUF domain R3-IRG = PUM1 PUF domain R3-IRG (Homo sapiens, UniProt Q14671 828-1176, C935I;Q939G)
# Procedure, shortened: as §1
# PUM1 PUF domain R3-TRW = PUM1 PUF domain R3-TRW (Homo sapiens, UniProt Q14671 828-1176, C935T;Q939W)
# Procedure, shortened: as §1
# PUM1 PUF domain R3-SRT = PUM1 PUF domain R3-SRT (Homo sapiens, UniProt Q14671 828-1176, C935S;Q939T)
# Procedure, shortened: as §1
# PUM1 PUF domain R5-QMW = PUM1 PUF domain R5-QMW (Homo sapiens, UniProt Q14671 828-1176, C1007Q;R1008M;Q1011W)
# Procedure, shortened: as §1
# PUM1 PUF domain R4-ANC = PUM1 PUF domain R4-ANC (Homo sapiens, UniProt Q14671 828-1176, N971A;H972N;Q975C)
# Procedure, shortened: as §1
# PUM1 PUF domain R4-CMC = PUM1 PUF domain R4-CMC (Homo sapiens, UniProt Q14671 828-1176, N971C;H972M;Q975C)
# Procedure, shortened: as §1
# PUM1 PUF domain R7-KPV = PUM1 PUF domain R7-KPV (Homo sapiens, UniProt Q14671 828-1176, S1079K;N1080P;E1083V)
# Procedure, shortened: as §1
# PUM1 PUF domain R8-PWT = PUM1 PUF domain R8-PWT (Homo sapiens, UniProt Q14671 828-1176, N1122P;Y1123W;Q1126T)
# Procedure, shortened: as §1
# PUM1 PUF domain R8-LFK = PUM1 PUF domain R8-LFK (Homo sapiens, UniProt Q14671 828-1176, N1122L;Y1123F;Q1126K)
# Procedure, shortened: as §1
# PUM1 PUF domain R4-CMC, sequence (Q14671 828-1176 N971C/H972M/Q975C): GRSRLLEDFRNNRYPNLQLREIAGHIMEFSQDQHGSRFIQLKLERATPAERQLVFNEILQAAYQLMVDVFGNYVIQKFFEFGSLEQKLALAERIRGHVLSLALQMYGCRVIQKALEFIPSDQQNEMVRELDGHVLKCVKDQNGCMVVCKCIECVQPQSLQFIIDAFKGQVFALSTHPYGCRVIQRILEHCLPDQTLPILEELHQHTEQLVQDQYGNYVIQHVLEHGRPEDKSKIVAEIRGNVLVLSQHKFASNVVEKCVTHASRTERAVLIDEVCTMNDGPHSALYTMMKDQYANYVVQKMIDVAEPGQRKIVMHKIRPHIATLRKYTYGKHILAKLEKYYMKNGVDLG
# PUM1 PUF domain R4-ANC, sequence (Q14671 828-1176 N971A/H972N/Q975C): as the sequence (Q14671 828-1176 N971C/H972M/Q975C) above, with C144A, M145N counted along it
# PUM1 PUF domain R5-QMW, sequence (Q14671 828-1176 C1007Q/R1008M/Q1011W): as the sequence (Q14671 828-1176 N971C/H972M/Q975C) above, with C144N, M145H, C148Q, C180Q, R181M, Q184W counted along it
# PUM1 PUF domain R1-KVI, sequence (Q14671 828-1176 S863K/R864V/Q867I): as the sequence (Q14671 828-1176 N971C/H972M/Q975C) above, with S36K, R37V, Q40I, C144N, M145H, C148Q counted along it
# PUM1 PUF domain R3-IRG, sequence (Q14671 828-1176 C935I/Q939G): as the sequence (Q14671 828-1176 N971C/H972M/Q975C) above, with C108I, Q112G, C144N, M145H, C148Q counted along it
# PUM1 PUF domain R7-KPV, sequence (Q14671 828-1176 S1079K/N1080P/E1083V): as the sequence (Q14671 828-1176 N971C/H972M/Q975C) above, with C144N, M145H, C148Q, S252K, N253P, E256V counted along it
# PUM1 PUF domain R1-RTS, sequence (Q14671 828-1176 S863R/R864T/Q867S): as the sequence (Q14671 828-1176 N971C/H972M/Q975C) above, with S36R, R37T, Q40S, C144N, M145H, C148Q counted along it
# PUM1 PUF domain R1-GKK, sequence (Q14671 828-1176 S863G/R864K/Q867K): as the sequence (Q14671 828-1176 N971C/H972M/Q975C) above, with S36G, R37K, Q40K, C144N, M145H, C148Q counted along it
# PUM1 PUF domain R3-CRL, sequence (Q14671 828-1176 Q939L): as the sequence (Q14671 828-1176 N971C/H972M/Q975C) above, with Q112L, C144N, M145H, C148Q counted along it
# PUM1 PUF domain R3-SRT, sequence (Q14671 828-1176 C935S/Q939T): as the sequence (Q14671 828-1176 N971C/H972M/Q975C) above, with C108S, Q112T, C144N, M145H, C148Q counted along it
# PUM1 PUF domain R8-LFK, sequence (Q14671 828-1176 N1122L/Y1123F/Q1126K): as the sequence (Q14671 828-1176 N971C/H972M/Q975C) above, with C144N, M145H, C148Q, N295L, Y296F, Q299K counted along it
# PUM1 PUF domain R8-PWT, sequence (Q14671 828-1176 N1122P/Y1123W/Q1126T): as the sequence (Q14671 828-1176 N971C/H972M/Q975C) above, with C144N, M145H, C148Q, N295P, Y296W, Q299T counted along it
# PUM1 PUF domain R3-TRW, sequence (Q14671 828-1176 C935T/Q939W): as the sequence (Q14671 828-1176 N971C/H972M/Q975C) above, with C108T, Q112W, C144N, M145H, C148Q counted along it
# PUM1 PUF domain R1-RQS, sequence (Q14671 828-1176 S863R/R864Q/Q867S): as the sequence (Q14671 828-1176 N971C/H972M/Q975C) above, with S36R, R37Q, Q40S, C144N, M145H, C148Q counted along it
sequence,measurement,setting,value
GGCUAGAACUAGUGGAUCCCCCGGCGCCCGGCGGCUCGAGCCCGGGUAAGUGUAAAUUGUCUGCAUGCCGCCGGGCGCCAUGCCUGCAGGUCGACUCUAGAAAACAUG,binding signal,PUM1 PUF domain R1-RQS,3.04 log2 enrichment (interaction score)
same,binding signal,PUM1 PUF domain R1-GKK,5.09 log2 enrichment (interaction score)
same,binding signal,PUM1 PUF domain R1-RTS,4.22 log2 enrichment (interaction score)
same,binding signal,PUM1 PUF domain R1-KVI,4.79 log2 enrichment (interaction score)
GGCUAGAACUAGUGGAUCCCCCGGCGCCCGGCGGCUCGAGCCCGGGUAAGUGUAAUUAGUCUGCAUGCCGCCGGGCGCCAUGCCUGCAGGUCGACUCUAGAAAACAUG,binding signal,PUM1 PUF domain R3-CRL,1.88 log2 enrichment (interaction score)
same,binding signal,PUM1 PUF domain R3-IRG,0.44 log2 enrichment (interaction score)
same,binding signal,PUM1 PUF domain R3-TRW,0.56 log2 enrichment (interaction score)
same,binding signal,PUM1 PUF domain R3-SRT,1.65 log2 enrichment (interaction score)
GGCUAGAACUAGUGGAUCCCCCGGCGCCCGGCGGCUCGAGCCCGGGUAAGUGUGAAUAGUCUGCAUGCCGCCGGGCGCCAUGCCUGCAGGUCGACUCUAGAAAACAUG,binding signal,PUM1 PUF domain R5-QMW,2.85 log2 enrichment (interaction score)
GGCUAGAACUAGUGGAUCCCCCGGCGCCCGGCGGCUCGAGCCCGGGUAAGUGUUAAUAGUCUGCAUGCCGCCGGGCGCCAUGCCUGCAGGUCGACUCUAGAAAACAUG,binding signal,PUM1 PUF domain R5-QMW,0.66 log2 enrichment (interaction score)
GGCUAGAACUAGUGGAUCCCCCGGCGCCCGGCGGCUCGAGCCCGGGUAAGUGUAUAUAGUCUGCAUGCCGCCGGGCGCCAUGCCUGCAGGUCGACUCUAGAAAACAUG,binding signal,PUM1 PUF domain R4-ANC,4.27 log2 enrichment (interaction score)
same,binding signal,PUM1 PUF domain R4-CMC,5.2 log2 enrichment (interaction score)
GGCUAGAACUAGUGGAUCCCCCGGCGCCCGGCGGCUCGAGCCCGGGUAAGUUUAAAUAGUCUGCAUGCCGCCGGGCGCCAUGCCUGCAGGUCGACUCUAGAAAACAUG,binding signal,PUM1 PUF domain R7-KPV,4.82 log2 enrichment (interaction score)
GGCUAGAACUAGUGGAUCCCCCGGCGCCCGGCGGCUCGAGCCCGGGUAAGUGUACAUAGUCUGCAUGCCGCCGGGCGCCAUGCCUGCAGGUCGACUCUAGAAAACAUG,binding signal,PUM1 PUF domain R4-ANC,2.65 log2 enrichment (interaction score)
same,binding signal,PUM1 PUF domain R4-CMC,2.87 log2 enrichment (interaction score)
GGCUAGAACUAGUGGAUCCCCCGGCGCCCGGCGGCUCGAGCCCGGGUAAGCGUAAAUAGUCUGCAUGCCGCCGGGCGCCAUGCCUGCAGGUCGACUCUAGAAAACAUG,binding signal,PUM1 PUF domain R8-PWT,3.16 log2 enrichment (interaction score)
same,binding signal,PUM1 PUF domain R8-LFK,5.27 log2 enrichment (interaction score)
